The text below walks through data of PubChem BioAssay (EPA / NIEHS).

Each structure is given as a SMILES string. “And” between values parts separate entries of the source, which are not always exact repeats. Equal values may be shown once. A structure can be active in one record and inactive in another. The source made the active and inactive calls. The calls were made as follows: active = hit-call score of the fitted dose curve at least 0.9, where 1 is the maximum; inactive = score below 0.9.

By AC50 is commonly meant the concentration giving half of the maximal activity seen.

The nature of the experiment: BSK_3C_Proliferation: Cell Proliferation Assessment in the BioMAP Diversity Plus: 3C Assay (AID 2283006).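 As to AC50: potency may reflect either rise or fall in cell number versus DMSO.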 To be noted: primary human endothelial cells (HUVEC). The procedure:
BSK_3C is a cell-based, multiplexed-readout assay that uses umbilical vein endothelium, a human vascular primary cell, with measurements taken at 24 hours after chemical dosing in a 96-well plate.BSK_3C_Proliferation is an assay component measured in the BSK_3C assay. It measures 0.1% sulforhodamine related to cell proliferation using Sulforhodamine staining technology.Data from the assay component BSK_3C_Proliferation was analyzed into 1 assay endpoint. This assay endpoint, BSK_3C_Proliferation, was analyzed with bidirectional fitting relative to DMSO as the negative control and baseline of activity. Using a type of viability reporter, measures of total protein for gain or loss-of-signal activity can be used to understand the viability at the cellular-level. Furthermore, this assay endpoint can be referred to as a secondary readout, because this assay has produced multiple assay endpoints where this one serves a viability function. To generalize the intended target to other relatable targets, this assay endpoint is annotated to the cell cycle intended target family, where the subfamily is proliferation.
The levels of cell surface (or secreted, indicated by the prefix "s") biomarker endpoints were measured by ELISA. Overt cytotoxicity to cells in confluent adherent cultures (all systems other than the BT system) was assessed by measuring total protein levels using sulforhodamine B (SRB) staining in parallel cultures at the time of biomarker measurements, indicated as SRB endpoints. For proliferation assays for adherent cell types, individual cell types are cultured at sub-confluence and relative cell numbers quantified by SRB staining at time points optimized for each system (48 h: 3C and CASM3C systems; 72 h: BT and HDF3CGF systems; 96 h: SAg system). SRB was performed by staining cells with 0.1% SRB after fixation with 10% TCA and reading wells at 560 nm.Viability and proliferation of PBMC (T cells) was quantified by Alamar Blue reduction for the SAg and BT systems. For PBMC viability (referred to as PBMC Cytotoxicity within the assay endpoint names), cells were plated (75,000/well in a 96-well plate) and then chemical samples added for 1 h before addition of activators, SEB and TSST-1 (20 ng/mL final concentration each). Cells were incubated for 90 h. Then, Alamar Blue (20 uL/well) (Invitrogen, Cat DAL1100) was added for 6 h, and the plates were read with a fluorescence microplate reader at 546/580 nm (excitation/emission). For PBMC proliferation, cells were plated and activated as above but incubated for only 16 h prior to addition of Alamar Blue. Plates were read after 6 h.
Turning to `Cc1cccc2c1ccc1ccccc12`, the concentration at half-maximal activity (AC50) is 20 µM (active).

`O=S(=O)(O)C(F)(F)C(F)(F)C(F)(F)C(F)(F)C(F)(F)C(F)(F)C(F)(F)C(F)(F)C(F)(F)C(F)(F)F`: the AC50 is 13.3 µM (active).

Take `CN(CCO)S(=O)(=O)C(F)(F)C(F)(F)C(F)(F)C(F)(F)C(F)(F)C(F)(F)C(F)(F)C(F)(F)F`: the AC50 was 0.662 µM (active) and the outcome was inactive.

For `COCN(COC)c1nc(N(COC)COC)nc(N(COC)COC)n1`, the outcome was inactive.

For `O=C(NCc1ncc(C(F)(F)F)cc1Cl)c1c(Cl)cccc1Cl`, the outcome was inactive.

With `COC1=CC(=O)C[C@@H](C)[C@]12Oc1c(Cl)c(OC)cc(OC)c1C2=O`, the AC50 was 28.3 µM (active).

Regarding `O=C1c2ccc(O)c(O)c2C(=O)c2c(O)ccc(O)c21`, the outcome was inactive.

For the compound `NC(=NCCCCCCN=C(N)/N=C(\N)Nc1ccc(Cl)cc1)/N=C(\N)Nc1ccc(Cl)cc1`, the AC50 is 4.95 µM (active).

For the compound `CCCCc1oc2ccccc2c1C(=O)c1cc(I)c(OCCN(CC)CC)c(I)c1`, the AC50 was 5.66 µM (active).

For `COc1cc(OC)nc(NC(=O)NS(=O)(=O)Nc2ccccc2C(=O)N(C)C)n1`, the outcome was inactive.

Regarding `Oc1cc2ccccc2cc1O`, the result was inactive.

Consider `O=C(O)CCC(F)(F)C(F)(F)C(F)(F)C(F)(F)C(F)(F)C(F)(F)F`, for which the result was inactive.

As for `O=C(O)CCC(F)(F)C(F)(F)C(F)(F)C(F)(F)C(F)(F)F`, the outcome was inactive.

Take `CCCCCCCCCCCC`: the AC50 was 36.1 µM (active) and 31 µM (active).

As for `O=C1NS(=O)(=O)c2ccccc21`, the result was inactive.

On to `CCCCC(CC)C(=O)OCCOCCOCCOCCOC(=O)C(CC)CCCC` (stereo not given), for which the AC50 is 20 µM (active).

Regarding `CC1=NN(c2ccccc2)C(=O)C1`, the outcome was inactive.

For the compound `CN(C)CCOC(c1ccccc1)c1ccccc1`, the outcome was inactive.

Turning to `CCCCCc1ccc(O)cc1`, the AC50 is 10.5 µM (active).

On to `Clc1ccc(Nc2nnc(Cc3ccncc3)c3ccccc23)cc1`, for which the outcome was inactive.

In the case of `CCCCC=O`, the outcome was inactive.

As for `O=C(CC(=O)C(F)(F)C(F)(F)C(F)(F)F)c1cccs1`, the AC50 is 15.1 µM (active) and 16.5 µM (active).

Turning to `CCCCC(CC)C(=O)O` (stereo not given), the result was inactive.

`CC(=O)Nc1ccc(O)cc1`: the outcome was inactive.

For the compound `OCC(CO)(CBr)CBr`, the result was inactive.

On to `CCC(C)c1ccccc1O` (stereo not given), for which the result was inactive.

In the case of `C[C@]12CC[C@@H]3c4ccc(O)cc4CC[C@H]3[C@@H]1C[C@@H](O)[C@@H]2O`, the result was inactive.

`O=C1OC2(c3ccccc31)c1cc(I)c(O)c(I)c1Oc1c2cc(I)c(O)c1I`: the result was inactive.

In the case of `O=C(c1ccccc1)c1ccccc1`, the outcome was inactive.

For the compound `OCC(F)(F)C(F)(F)C(F)(F)C(F)(F)C(F)(F)C(F)(F)C(F)(F)C(F)(F)C(F)(F)C(F)(F)C(F)(F)F`, the AC50 was 141 nM (active) and 224 nM (active).

In the case of `C=CC(=O)OCCC(F)(F)C(F)(F)C(F)(F)C(F)(F)C(F)(F)C(F)(F)C(F)(F)C(F)(F)F`, the result was inactive.

Take `CCCCCCCCCCCCCCCCCC[N+](C)(C)Cc1ccccc1`: the AC50 is 0.281 µM (active).

For `CCOC(=O)CN[C@@H](C(=O)N1CC[C@H]1C(=O)NCc1ccc(/C(N)=N/O)cc1)C1CCCCC1`, the outcome was inactive.

For the compound `Oc1ccc(Cc2ccccc2O)cc1`, the AC50 is 15.9 µM (active) and the outcome was inactive.

Consider `N=C(N)c1ccc(OCCCCCOc2ccc(C(=N)N)cc2)cc1`, for which the AC50 was 5.13 µM (active).

For `OCCN1CN(CCO)CN(CCO)C1`, the AC50 was 24.2 µM (active).

Consider `O=C(NO)c1ccccc1`, for which the outcome was inactive.

For the compound `O=C(CCCN1CCC(O)(c2ccc(Cl)cc2)CC1)c1ccc(F)cc1`, the AC50 was 7.3 µM (active).
